Consider 27 compounds from PubChem BioAssay (NCATS).

The structures appear in SMILES notation. Results filed as inconclusive are left out. A number with no mark means an inactive call. Calls of active or inactive are those of the source. Unless noted, calls come from the whole dose curve; as a rule, active = well fitted curve in the direction sought with a large enough effect; inconclusive = small, poorly fitted or top-dose-only effect, or another doubt; inactive = no such curve, though single readings can be large; an effect the other way counts as inactive or inconclusive.

The target of assay [1] is Aldehyde dehydrogenase, mitochondrial (Homo sapiens) (UniProt P05091). In words: qHTS for Inhibitors of the Aldehyde Dehydrogenase Family (ALDH2) Validation screens (AID 2061302; active = well fitted inhibition curve with a large enough effect; title and protocol of this record describe different tests;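 note: plate controls were DMSO vehicle for no effect and maximal DPI positive control response for full effect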). On the technique in general: qHTS replaces the single test concentration by a dilution series.
The target of assay [2] is Retinaldehyde dehydrogenase 3 (Homo sapiens) (UniProt P47895). Description: qHTS for Inhibitors of the Aldehyde Dehydrogenase Family (ALDH1A3) Validation screen (AID 2061312). Note: % is set by controls: 0 for no effect and ±100 for the full control effect; nearly all actives have a fitted effect of over 45% in size.
Assay [3] in a line: BET inhibitor-based combinations targeting novel dependencies in MECOM-rearranged (r) AML: SET-2 cell line (AID 2202231).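 For viability: plate controls were DMSO treated cells for no effect and wells without cells for full effect.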 Note: nearly all actives have a fitted effect of over 35% in size. Note: potency is the fitted concentration of half-maximal effect. The conditions noted are these: SET-2 AML cells viability, CellTiter-Glo luminescence, 48 h; viability: stronger effect = lower value, concentration not given here. An outline of the steps:
(§1)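 Luminescent ATP readout (CellTiter-Glo) after 48 hr drug exposure gives viability. Curves span 11 concentrations and are normalized to DMSO and empty wells. Activity is reported as area under the curve and its Z-transform within each cell line.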

Assay [4] can be described thus: BET inhibitor-based combinations targeting novel dependencies in MECOM-rearranged (r) AML: OCI-AML3 cell line (AID 2202232). Note: nearly all actives have a fitted effect of over 35% in size. Note: potency is the fitted concentration of half-maximal effect. The settings on record: Potency: OCI-AML3 viability. In outline: as §1
A short description of assay [5]: BET inhibitor-based combinations targeting novel dependencies in MECOM-rearranged (r) AML: MV-4-11 cell line (AID 2202233). Note: nearly all actives have a fitted effect of over 45% in size. Note: potency is the fitted concentration of half-maximal effect. In outline:
(§2)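 Luminescent ATP readout (CellTiter-Glo, 15 min at room temperature) after 48 hr drug exposure gave viability. Dose-response curves, normalized to DMSO and empty-well controls, were summarized as area under the curve and its mean-centred Z-score.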

The nature of assay [6]: BET inhibitor-based combinations targeting novel dependencies in MECOM-rearranged (r) AML: HNT-34 cell line (AID 2202234). Note: nearly all actives have a fitted effect of over 35% in size. Note: potency is the fitted concentration of half-maximal effect. An outline of the steps:
as §2

Assay [7] in a line: BET inhibitor-based combinations targeting novel dependencies in MECOM-rearranged (r) AML: UCSD-AML1 cell line (AID 2202235). Note: nearly all actives have a fitted effect of over 40% in size. Note: potency is the fitted concentration of half-maximal effect. In outline: as §2
The nature of assay [8]: BET inhibitor-based combinations targeting novel dependencies in MECOM-rearranged (r) AML: AML-191 cell line (AID 2202236; note: nearly all actives have a fitted effect of over 35% in size; note: potency is the fitted concentration of half-maximal effect). In outline:
as §1

Assay [9] can be described thus: BET inhibitor-based combinations targeting novel dependencies in MECOM-rearranged (r) AML: AML-194 cell line (AID 2202237; note: nearly all actives have a fitted effect of over 40% in size; note: potency is the fitted concentration of half-maximal effect). An outline of the steps:
as §1

The target of assay [10] is Retinaldehyde dehydrogenase 3 (Homo sapiens) (UniProt P47895). Description: qHTS for Inhibitors of the Aldehyde Dehydrogenase Family (ALDH1A3) Primary screen (AID 2061315).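 Note: plate controls were DMSO vehicle for no effect and reference inhibitor for full effect.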

With `CN(C)CCCN1c2ccccc2Sc2ccc(C(F)(F)F)cc21`, the Potency entry in [1] and in assay [2] was “inactive” throughout.

As for `O=c1[nH]cnc2[nH]ncc12`, the Potency entry in [1], in [2], in [4], in assay [5], in [7] and in [8] was “inactive” throughout. Also, in [9], the Potency entry is “inactive”. Further, in assay [3], the viability (commonly a read-out of living cells in per cent, often relative to untreated cells) was 124%. In addition, the Potency in assay [6] was 1.3 nM (active).

Turning to `CN1CCN(C2=Nc3cc(Cl)ccc3Nc3ccccc32)CC1`, the Potency entry in [1], in assay [2], in assay [4], in assay [5] and in [9] was “inactive” in each case. The Potency in [6] was 20900 nM (active).

Turning to `CN1C2CCC1CC(OC(=O)C(CO)c1ccccc1)C2` (stereo not drawn), the Potency entry in assay [1], in assay [2], in [5], in assay [6], in assay [7] and in [8] was “inactive” in each case. Besides, the Potency entry in assay [9] is “inactive”. Besides, the viability in assay [3] was 89.7%.

On to `NC[C@H](O)c1ccc(O)c(O)c1`, for which the Potency result in [1], in assay [10], in assay [4], in assay [5], in assay [6] and in assay [7] was “inactive” throughout. Also, the Potency entry in [8] and in assay [9] was “inactive” throughout. Moreover, the viability in assay [3] is 116%.

Regarding `O=C1c2c(O)ccc(O)c2C(=O)c2c(NCCNCCO)ccc(NCCNCCO)c21`, the Potency entry in [1] is “inactive”. Also, the Potency in assay [3] was 742 nM (active); in assay [4], 209 nM (active); in assay [5], 74.2 nM (active); in assay [6] it was 132 nM (active); in [7], 148 nM (active); in assay [8], 372 nM (active). For the same compound, the Potency in assay [9] was 372 nM (active).

On to `N[C@@H](Cc1c[nH]c2ccccc12)C(=O)O`, for which the Potency entry in assay [1] and in [2] was “inactive” throughout.

With `Nc1nc(OCC2CCCCC2)c2[nH]cnc2n1`, the Potency result in [1] and in assay [2] was “inactive” in each case.

Regarding `O=C(C1CCCCC1)N1CC(=O)N2CCc3ccccc3C2C1` (stereo not drawn), the Potency result in assay [1], in assay [2], in assay [4], in assay [5], in assay [6] and in [7] was “inactive” in each case. Besides, the Potency entry in assay [8] and in assay [9] was “inactive” in each case. In addition, the viability in [3] was 120%.

In the case of `N[C@@H](Cc1c[nH]c2ccc(O)cc12)C(=O)O`, the Potency entry in assay [1], in [2], in [4], in [5], in assay [7] and in assay [9] was “inactive” each time.

For `COc1nc(C)nc(Cl)c1NC1=NCCN1`, the Potency result in [1], in assay [2], in assay [4], in [6], in [7] and in assay [8] was “inactive” throughout. Besides, in [9], the Potency result is “inactive”.

For the compound `NCCCC(N)(C(=O)O)C(F)F` (stereo not drawn), the Potency entry in assay [1], in assay [4], in [5], in [6], in assay [7] and in assay [8] was “inactive” each time. Besides, in assay [3], the viability is 102%.

For the compound `CC(=O)OCC(CCn1cnc2cnc(N)nc21)COC(C)=O`, the Potency entry in assay [1], in assay [2], in assay [4], in [7], in assay [8] and in [9] was “inactive” throughout. For the same compound, the viability in assay [3] is 121%.

As to `C[N+](C)(C)CCOP(=O)(O)OP(=O)([O-])OC[C@H]1O[C@@H](n2ccc(N)nc2=O)[C@H](O)[C@@H]1O`, the Potency entry in assay [1] and in assay [2] was “inactive” each time.

In the case of `NC(N)=[N+]1CCc2ccccc2C1`, the Potency result in [1] and in assay [2] was “inactive” each time.

Turning to `C[C@]12CCC(=O)C=C1CC[C@@H]1[C@@H]2[C@@H](O)C[C@@]2(C)[C@H]1CC[C@]2(O)C(=O)CO`, the Potency result in [1], in assay [2], in assay [4], in [5], in assay [6] and in assay [7] was “inactive” each time. The Potency entry in assay [9] is “inactive”. Besides, the viability in assay [3] is 113%. Besides, the Potency in assay [8] was 417 nM (active).

On to `O=C1c2ccccc2-c2n[nH]c3cccc1c23`, for which the Potency result in [1] and in assay [2] was “inactive” in each case. For the same compound, the Potency in [4] is 4680 nM (active); in assay [5] it was 3320 nM (active).

With `COc1cc2c(cc1OC)C1CC(=O)C(CC(C)C)CN1CC2` (stereo not drawn), the Potency result in assay [1], in assay [2], in [4], in assay [6], in assay [7] and in [8] was “inactive” throughout. Moreover, the Potency entry in assay [9] is “inactive”. The viability in assay [3] was 109%.

As to `Cn1c(=O)c2c(ncn2C)n(C)c1=O`, the Potency entry in [1], in [2], in [4], in assay [5], in assay [6] and in [7] was “inactive” each time. Moreover, the Potency result in assay [8] and in [9] was “inactive” throughout. Moreover, the viability in [3] was 97.8%.

As to `N[C@@H]1CONC1=O`, the Potency result in assay [1], in assay [2], in assay [4], in assay [5], in assay [6] and in assay [7] was “inactive” each time. For the same compound, the Potency entry in [8] and in assay [9] was “inactive” each time.

For the compound `COc1ccc2c(c1)c(CC(=O)O)c(C)n2C(=O)c1ccc(Cl)cc1`, the Potency entry in [1], in assay [2], in [4], in assay [5], in [7] and in assay [8] was “inactive” throughout. The Potency entry in [9] was “inactive”. In assay [3], the viability is 114%.

Regarding `CN1Cc2c(N)cccc2C(c2ccccc2)C1` (stereo not drawn), the Potency entry in assay [1] and in [2] was “inactive” throughout.

Consider `NC(N)=NCCC[C@H](N)C(=O)O`, for which the Potency entry in assay [1] and in assay [2] was “inactive” each time.

Consider `CN(C)CCOC(c1ccccc1)c1ccccc1`, for which the Potency entry in [1], in assay [4], in [5], in [6], in [7] and in [8] was “inactive” each time. Besides, the viability in [3] is 105%.

As to `CC(=O)OCC(=O)[C@@]1(O)CC[C@H]2[C@@H]3CCC4=CC(=O)CC[C@]4(C)[C@H]3C(=O)C[C@@]21C`, the Potency entry in assay [1], in assay [2], in assay [4], in assay [5], in assay [6] and in assay [8] was “inactive” in each case. Moreover, the Potency entry in [9] is “inactive”. Moreover, in assay [3], the viability was 122%.

For `OCCN(CCO)c1nc(N2CCCCC2)c2nc(N(CCO)CCO)nc(N3CCCCC3)c2n1`, the Potency entry in assay [1], in assay [2], in assay [7] and in assay [9] was “inactive” each time.

For `CCC1(c2ccccc2)C(=O)NCNC1=O`, the Potency entry in assay [1], in assay [2], in assay [4], in assay [5], in assay [6] and in [7] was “inactive” each time. Further, the Potency result in [8] was “inactive”. In addition, in [3], the viability is 109%.
